Inconclusive results are not listed. The source made the active and inactive calls. The calls were made as follows, unless noted: active = hit-call score of the fitted dose curve at least 0.9, where 1 is the maximum; inconclusive = response in the unintended direction; inactive = score below 0.9.
Assays:
SRD5A2 (gene 6716) = experiment: CCTE_Deisenroth_5AR_NBTE_ratio: CCTE's 5alpha-reductase NanoBRET Target Engagement Assay - Ratio, Deisenroth Lab (AID 2284322; active = hit-call score of the fitted dose curve at least 0.9, where 1 is the maximum; inactive = score below 0.9); settings: actives raise or lower the signal
In short: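 SRD5A2-NanoLuc HEK293T; cmpd 10 nM-29.9 uM, 3 h preinc + testosterone tracer 2 h; NanoBRET ratio 650/460; bidirectional fit vs DMSO.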

[1] = TAMU_PeakParms_SingleDonor1434_Asystole: Texas A&M University (TAMU) 1.5-hr Human Induced Pluripotent Stem Cell (iPSC)-derived Cardiomyocytes Calcium (Ca+2) Flux Assay for Cardiotoxicity: Asystole (quiescence of beating) (AID 2284328)
Method: TAMU_PeakParms is a cell-based, multiplexed-readout assay that uses iPSC-derived cardiomyocytes with measurements taken at 1.5 hours after chemical dosing in a microplate: 384-well plate.TAMU_PeakParms_SingleDonor1434_Chronotopy is a phenotype derived from the peak.freq.avg parameter and uses an EC95 as its POD (95% decrease in beat rate, compared to controls). Peak.Freq.Avg measures the average peak frequency, in beats per second, using Fluorescence intensity as a functional reporter from Calcium (Ca+2) flux assay technology. There is no preprocessing performed on the data used to model this phenotype.Data from the assay component TAMU_PeakParms_SingleDonor1434_Asystole was analyzed into 1 assay endpoint. This assay endpoint, TAMU_PeakParms_SingleDonor1434_Asystole, was analyzed in the positive analysis fitting direction relative to DMSO as the negative control and baseline of activity. Using a type of functional reporter, loss-of-signal activity can be used to understand changes in the cardiac function. To generalize the intended target to other relatable targets, this assay endpoint is annotated to the cardiomyocyte function intended target family, where the subfamily is cessation of beating.
Each test compound from the chemical master plates was transferred into new tissue culture-treated 384-well microplates using acoustic dispensing (Labcyte Echo 550, Beckman Coulter, Indianapolis, IN) in amounts that would result in 5x concentrations (1, 5, 50, 500 uM) in the working plate in a final volume of 50 uL. Chemicals were randomly divided into 16 separate 384-well plates for screening such that the outer-most wells were left empty (308 wells were used on each plate). Fifteen of the plates contained unique test chemicals (n = 65 chemicals, 4 concentrations, one replicate each), positive controls (n = 10 chemicals, one concentration, 3 replicates each), vehicle (0.5% DMSO, n = 12), and media-only (n = 6) wells. Plate 16 contained test chemicals (n = 54 chemicals, 4 concentrations, one replicate each), inter-plate replicates (n = 11 chemicals with replicates, 4 concentrations, one replicate each), and the same design of positive controls and vehicle- and media-only wells as other plates. These plates were stored at -80C until the day of the assay. On assay day, the 5x concentrated chemical working plate was prepared by adding 50 uL cardiomyocyte maintenance medium containing 2.5% v/v DMSO to each well of the microplates. Then, 12.5 uL of 5x concentrated test chemical solution was added to the test plate to yield final concentrations of 0.2, 1, 10, and 100 uM in 0.5% v/v DMSO using the liquid handling robotics of the FLIPR Tetra. […]

[2] = VALA_TUBIPS_Antagonist_CellCount: Viability Assessment in the VALA Sciences human iPS-derived Endothelial Tubule Formation (TUBIPS) Antagonism Assay (AID 2284335)
[3] = VALA_MIGHUV1_ScratchOnly_WoundArea: VALA Sciences human Umbilical Vein Endothelial Cell Migration (MIGHUV) Assay, Area of Scratch Wound Inhibited Recovery (AID 2284336)
Method: VALA_MIGHUV1_ScratchOnly is a cell-based, multiplexed assay that uses umbilical vein-derived endothelial cells (HUVEC). Measurements were taken 24 hours after chemical dosing in a 96-well plate.VALA_MIGHUV1_ScratchOnly_WoundArea is the one of two assay components measured from the VALA_MIGHUV1_ScratchOnly assay. It is designed to make measurements of endothelial migration, a form of morphology reporter, as detected with fluorescence intensity signals by HCS Fluorescent Imaging technology. Data from the assay component VALA_MIGHUV1_ScratchOnly_WoundArea was analyzed at the endpoint, VALA_MIGHUV1_ScratchOnly_WoundArea, in the positive analysis fitting direction relative to DMSO as the negative control and baseline of activity. Using a type of morphology reporter, gain-of-signal activity can be used to understand developmental effects. To generalize the intended target to other relatable targets, this assay endpoint is annotated to the neurodevelopment intended target family, where the subfamily is migration.
Cells were seeded on 384-well microplates (day-0) at a density of 9000 cells per well for detection of wound area recovery or 4000 cells per well for detection of beta-catenin (CTNB) immunoreactivity and incubated in Endothelial Cell Growth Medium (CAI, San Diego; catalog 211-500). […]

[4] = VALA_TUBHUV_Agonist_TubuleLength: VALA Sciences human Umbilical Vein Endothelial Tubule Formation (TUBHUV) Agonism Assay (AID 2284337)
In short: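 Tubule length quantified by CD31 immunofluorescence imaging after fixation. HUVEC-HDF co-cultures (1:3) pre-grown 3 days with 10 ng/ml VEGF, then dosed 3 days in VEGF medium; 0.1 % DMSO vehicle baseline.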

[5] = VALA_TUBIPS_Agonist_CellCount: Viability Assessment in the VALA Sciences human iPS-derived Endothelial Tubule Formation (TUBIPS) Agonism Assay (AID 2284338)
[6] = IUF_NPC1_cytotoxicity_72hr: Cytotoxicity Assessment at 72 hours in the Leibniz Research Institute for Environmental Medicine (IUF) Neural Progenitor Cell Proliferation Assay (NPC1) (AID 2284332);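 also: rising LDH signal means more cytotoxicity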
In short: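 LDH in supernatant, resazurin→resorufin fluorescence (RFU), 72 h exposure, no re-dosing. Cells: primary hNPC spheres, one per well, EGF+FGF medium, 37C/5% CO2, pH 7.2-7.6. Fit: positive direction vs baseline and dynamic range.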

[7] = system: Brachyury (BRA) Protein Expression, Deisenroth Lab, TBXT (gene 6862); experiment: CCTE_Deisenroth_DEVTOX-GLR_legacy_Bra: (Legacy) CCTE's DevTox GLR-Endo Assay Evaluation of Brachyury (BRA) Protein Expression, Deisenroth Lab (AID 2284329; active = hit-call score of the fitted dose curve at least 0.9, where 1 is the maximum; inactive = score below 0.9)
In short: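 High-content imaging of fixed RUES2-GLR cells after a 48-hour differentiation with two compound exposures yields percent cells whose Bra signal exceeds pluripotent control median by 5x BMAD; values are baseline-corrected to DMSO.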

[8] = CCTE_Deisenroth_DEVTOX-GLR_legacy_CellCount: (Legacy) Viability Assessment in CCTE's DevTox GLR-Endo Assay, Deisenroth Lab (AID 2284331; active = hit-call score of the fitted dose curve at least 0.9, where 1 is the maximum; inactive = score below 0.9); settings: actives raise or lower the signal
Method: CCTE_Deisenroth_DEVTOX-GLR_legacy assay is a cell-based, multiplex-readout assay that uses RUES2-GLR, a human pluripotent cell line, with measurements taken at 48 hours after chemical dosing in a 384-well microplateCCTE_Deisenroth_DEVTOX-GLR_legacy_CellCount is one of 4 assay components calculated from the CCTE_Deisenroth_DEVTOX-GLR_legacy assay that measures an increase in cell count. It is designed to make measurements of nuclei count, a form of cell viability, as detected with optical fluorescence microscopy by Perkin Elmer Harmony nuclei detection algorithm. The assay endpoints were analyzed with bidirectional fitting relative to 0.2% DMSO control in the DEVTOX-GLR assay.Data from the assay component CCTE_Deisenroth_DEVTOX-GLR_legacy_CellCount was analyzed into 1 assay endpoint. This assay endpoint, CCTE_Deisenroth_DEVTOX-GLR_legacy_CellCount, was analyzed with bidirectional fitting relative to DMSO as the negative control and baseline activity. Using nuclei counting, gain or loss-of-signal activity can be used to understand changes in cell viability. Furthermore, this assay endpoint can be referred to as a primary readout, because this assay has produced multiple assay endpoints where this one serves as a measure of cytotoxicity. To generalize the intended target to other relatable targets, this assay endpoint is annotated to the cell cycle intended target family, where the subfamily is cytotoxicity.
All assay protocols are aligned to the DevTox GLR-Endo assay workflow. Cells are seeded into 384-well microplates for 24 hours prior to initiating differentiation in defined media for a total duration of 48 hours. A total of two chemical exposures are administered in 24-hour intervals during the 48-hour differentiation period. At the assay termination point, cells are fixed and stained with a fluorescent dye demarcating the nucleus. […] Cell identification and mean biomarker fluorescence intensities are calculated with image analysis software to determine the total cell counts for viability assessment and the biomarker expression frequency for each lineage-dependent assay. […]

[9] = VALA_TUBHUV_Antagonist_TubuleLength: VALA Sciences human Umbilical Vein Endothelial Tubule Formation (TUBHUV) Antagonism Assay (AID 2284325)
Method: VALA_TUBHUV_Antagonist is a cell-based, multiplexed assay that uses human umbilical vein endothelial cells (HUVEC). Measurements were taken 72 hours after chemical dosing in a 96-well plate.VALA_TUBHUV_Antagonist_TubuleLength is the one of two assay components measured from the VALA_TUBHUV_Antagonist assay. It is designed to make measurements of tubulogenesis, a form of morphology reporter, as detected with fluorescence intensity signals by HCS Fluorescent Imaging technology. This VALA_TUBHUV_Antagonist assay was designed to detect chemical suppression of tubulogenesis, i.e. antagonism.Data from the assay component VALA_TUBHUV_Antagonist_TubuleLength was analyzed at the endpoint, VALA_TUBHUV_Antagonist_TubuleLength, in the positive analysis fitting direction relative to DMSO as the negative control and baseline of activity. Using a type of morphology reporter, loss-of-signal activity can be used to understand developmental effects. To generalize the intended target to other relatable targets, this assay endpoint is annotated to the neurodevelopment intended target family, where the subfamily is tubulogenesis.
This HUVEC-HDF assay was designed to detect chemical suppression of tubulogenesis, i.e. antagonism. […]

Q: Which AC50 (SRD5A2 (gene 6716)) does the source give for `CCCCCCCCCCCCCC[N+](C)(C)C` here?
A: 75.1 µM (active)

Q: For `c1ccc2c(c1)ccc1ccccc12`, which outcome [1] is on record?
A: inactive

Q: With `CCCCCCCCCCCCc1ccccc1S(=O)(=O)O` as the compound, how does the outcome [2] read?
A: inactive

Q: And the outcome [3]?
A: inactive

Q: What about the AC50 [4] of the same compound?
A: 15.6 µM (active)

Q: And the AC50 [5]?
A: 1.5 µM (active)

Q: With `COCC(C)O` (stereo not drawn) as the compound, how does the outcome (SRD5A2 (gene 6716)) read?
A: inactive

Q: Which AC50 (SRD5A2 (gene 6716)) does the source give for `O=C1OC2(c3ccccc31)c1cc(Br)c(O)c(Br)c1Oc1c2cc(Br)c(O)c1Br` here?
A: 7.55 µM (active)

Q: For `c1ccc2c(c1)Cc1ccccc1-2`, which outcome [1] is on record?
A: inactive

Q: With `c1ccc2cc3c(ccc4ccccc43)cc2c1` as the compound, how does the outcome [1] read?
A: inactive

Q: Which outcome (SRD5A2 (gene 6716)) does the source give for `CCN(CC)CCNc1ccc(CNC=O)c2sc3ccc(OC)cc3c(=O)c12` here?
A: inactive

Q: Which outcome (SRD5A2 (gene 6716)) does the source give for `CCOC(=O)CC(O)(CC(=O)OCC)C(=O)OCC` here?
A: inactive

Q: For `CC#C[C@]1(O)CC[C@H]2[C@@H]3CCC4=CC(=O)CCC4=C3[C@@H](c3ccc(N(C)C)cc3)C[C@@]21C`, which outcome [1] is on record?
A: inactive

Q: And the outcome [6]?
A: inactive

Q: Which AC50 [7] does the source give for `CC1=C(/C=C/C(C)=C/C=C/C(C)=C/C(=O)O)C(C)(C)CCC1` here?
A: 11.7 µM (active)

Q: And the AC50 [8]?
A: 4.44 µM (active)

Q: And the outcome [6]?
A: inactive

Q: With `O=C(O)Cc1cc(I)c(Oc2cc(I)c(O)c(I)c2)c(I)c1` as the compound, how does the outcome [9] read?
A: inactive

Q: What about the outcome [3] of the same compound?
A: inactive

Q: And the outcome [4]?
A: inactive

Q: And the outcome [5]?
A: inactive

Q: For `COCC(C)OCC(C)O` (stereo not drawn), which outcome (SRD5A2 (gene 6716)) is on record?
A: inactive

Q: For `CCCCCCCCOC(=O)CCCCCCCCC(=O)OCCCCCCCC`, which outcome (SRD5A2 (gene 6716)) is on record?
A: inactive

Q: With `C[C@@H]1C[C@H]2[C@@H]3CCC4=CC(=O)C=C[C@]4(C)[C@@]3(F)[C@@H](O)C[C@]2(C)[C@@]1(O)C(=O)COP(=O)(O)O` as the compound, how does the outcome [7] read?
A: inactive

Q: What about the outcome [8] of the same compound?
A: inactive

Q: With `CC(O)CO` (stereo not drawn) as the compound, how does the outcome [7] read?
A: inactive

Q: And the outcome [8]?
A: inactive

Q: Which AC50 (SRD5A2 (gene 6716)) does the source give for `O=[N+]([O-])c1ccc(O)cc1` here?
A: 71.2 µM (active)

From PubChem BioAssay (EPA / NIEHS)
